Here are results for 49 compounds from PubChem BioAssay AID540317 (National Center for Advancing Translational Sciences (NCATS), 2011).

Out of some 390,000 compounds screened, about 2,200 (0.56%) were called active. Roughly 3% stayed inconclusive and do not appear here. The sample as a whole holds a higher share of actives than the screen did. A number with no mark means an inactive call. The call rests on the fitted dose curve; in most records, active means well fitted inhibition curve with a large enough effect; inconclusive means small, poorly fitted or top-dose-only effect; inactive means no such curve, though single readings can be large or run the other way.
Potency means the concentration at half of the fitted maximal effect.

Sequence of Chromobox protein homolog 1 (Homo sapiens) (P83916 whole entry, looked up): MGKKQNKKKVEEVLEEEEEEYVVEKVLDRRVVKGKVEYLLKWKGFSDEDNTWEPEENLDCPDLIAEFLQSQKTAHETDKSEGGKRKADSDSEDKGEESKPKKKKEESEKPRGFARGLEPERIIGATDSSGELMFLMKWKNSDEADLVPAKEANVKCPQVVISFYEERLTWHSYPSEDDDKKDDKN

For this test, the target named is Chromobox protein homolog 1 (Homo sapiens) (UniProt P83916). As to the kind of experiment: HTS for Inhibitors of HP1-beta Chromodomain Interactions with Methylated Histone Tails. Further: nearly all actives have a fitted effect of over 70% in size. Conditions: AlphaScreen HP1-beta / biotin-H3K9me3 peptide binding; series mostly up to 114 µM; activity change, negative = inhibition: at the top concentration. The procedure, abridged:
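AlphaScreen: HP1-beta (50 nM) preformed 30 min with biotin-H3(1-18)K9me3 peptide (50 nM) in PBS pH 7.4, 0.01% Tween-20. Compound added for 30 min at RT, then streptavidin donor/nickel chelate acceptor beads (10 ug/mL) for 30 min.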
In general terms: Alpha assays give light when donor and acceptor beads are brought close together.
With `Cc1ccc(-c2cn3c(n2)sc2cc(C(=O)NCCCc4ccccc4)ccc23)cc1`, the “activity change, negative = inhibition” value is 30%.

Consider `Cc1cccc(C)c1-n1ncc(C(=O)NCCCN2CCCCC2)c1C1CCN(C(=O)OC(C)(C)C)CC1`, for which the “activity change, negative = inhibition” value was 45.8%.

Consider `N#Cc1c(N2CCCCC2)nc(N)c2c(N)nc(SCC(=O)O)cc12`, for which the Potency was 35.5 µM (active).

For the compound `Cc1ccc(NC(=O)C(Cc2ccccc2)NS(=O)(=O)c2ccc3c(c2)oc(=O)n3C)cc1C` (centres undefined), the “activity change, negative = inhibition” value was 28%.

`O=C(CC1C(=O)N(c2ccccc2)C(=O)N1CCc1cccs1)Nc1ccc(F)cc1` (centres undefined): the “activity change, negative = inhibition” value is 17.3%.

Regarding `Cc1cc(C)cc(NC(=O)Cc2csc(C)n2)c1`, the “activity change, negative = inhibition” value was 23.5%.

As to `COc1ccc(Cn2ccn(Cc3cccc(OC)c3)c(=O)c2=O)cc1`, the “activity change, negative = inhibition” value was 18.3%.

`CN(Cc1ccccc1)C(=O)c1cn(C)c2ccc(S(=O)(=O)N(C)C3CCCCC3)cc2c1=O`: the “activity change, negative = inhibition” value is 28.9%.

Regarding `COc1cc(NC(=O)c2cc3ccc4cccnc4c3[nH]2)cc(OC)c1OC`, the “activity change, negative = inhibition” value is 21.2%.

Take `Cc1ccc(NC(=O)c2ccc3[nH]c(C)cc(=O)c3c2)c(C)c1`: the “activity change, negative = inhibition” value was 6.09%.

`O=C(NC1CC(=O)N(c2ccc(F)cc2)C1)C1CCCCC1` (centres undefined): the “activity change, negative = inhibition” value is -6.51%.

Take `Cc1ccccc1CNC(=O)c1cccc(NC(=O)c2nsc3ccccc23)c1`: the “activity change, negative = inhibition” value was 27.1% [at 57 µM].

For the compound `CCc1cccc(C)c1Nc1c(-c2ccc(N(C)C)cc2)nc2ncccn12`, the Potency is 17.8 µM (active).

For `COc1ccc(OC)c(-n2nnc(-c3nc(-c4cc(OC)c(OC)c(OC)c4)no3)c2C)c1`, the “activity change, negative = inhibition” value is 9.72%.

On to `Cc1ccc(CN2COc3cc(C)c4c(oc(=O)c5ccccc54)c3C2)cc1`, for which the “activity change, negative = inhibition” value was 32.2%.

With `Cc1ccc(-c2onc(C)c2C)cc1S(=O)(=O)Nc1ccccn1`, the “activity change, negative = inhibition” value was 52.2%.

Turning to `O=C(NCCc1ccc(Cl)cc1)C1CCCN1C(=O)NCc1ccccc1` (centres undefined), the “activity change, negative = inhibition” value is 26.5%.

`O=C1CC(c2ccccc2)CC2=C1C(c1ccco1)n1nc(C(F)(F)F)nc1N2` (centres undefined): the “activity change, negative = inhibition” value is 8.1%.

In the case of `CC(C)Cn1c(=O)c2ccccc2n2c(-c3cccc(Cl)c3)nnc12`, the “activity change, negative = inhibition” value is -1.29%.

Consider `CCCCSc1ncnc2c1sc1nc(N3CCOCC3)c3c(c12)CCCC3`, for which the “activity change, negative = inhibition” value was 44.3%.

For the compound `O=C(NCCc1ccccc1)c1cnc2sc(N3CCCC3)nn2c1=O`, the “activity change, negative = inhibition” value was -3.36%.

As to `Cc1cc(=O)n(C)c(=O)n1CCCNc1ccccc1`, the Potency was 56.2 µM (active).

Consider `O=C1Nc2ccc(Br)cc2/C1=N/N=C/C1=C(N2CCOCC2)C(=C\c2ccccc2)/CC1`, for which the Potency was 5.62 µM (active).

With `CCOC(=O)c1c(C)oc2nc(C)nc(Nc3ccc(CC)cc3)c12`, the “activity change, negative = inhibition” value was 31.5%.

`O=C1/C(=C/c2ccc3c(c2)OCO3)CCC/C1=C\c1ccc2c(c1)OCO2`: the Potency is 28.2 µM (active).

Regarding `Cc1ccc(NC(=O)Nc2sc3nc4n(c(=O)c3c2C)CCC(C)CC4)c(Cl)c1` (centres undefined), the “activity change, negative = inhibition” value was 61.7%.

Consider `CC1(C)C/C(=N/Nc2ccc([N+](=O)[O-])cc2[N+](=O)[O-])C(C)(C)O1`, for which the “activity change, negative = inhibition” value was -6.49%.

On to `NC1=NOC(=O)C1C1CCCCC1` (centres undefined), for which the Potency is 5.01 µM (active).

Regarding `O=C(CCNC(=O)c1ccc([N+](=O)[O-])cc1)NC1CCCCC1`, the “activity change, negative = inhibition” value was -12.6%.

`COc1ccc(S(=O)(=O)NCC(c2ccc(C)cc2)N2CCN(C)CC2)cc1OC` (centres undefined): the “activity change, negative = inhibition” value is 24.5%.

Regarding `CCC(=O)N1CCc2cc(S(=O)(=O)NC(CC(C)C)C(=O)NCCc3cccc(C)c3)ccc21` (centres undefined), the “activity change, negative = inhibition” value is 37.5%.

As for `COc1ccc(S(=O)(=O)Nc2cc3c(C(=O)OC(C)C)c(C)oc3c3ccccc23)cc1`, the “activity change, negative = inhibition” value was 11.2%.

Take `COc1ccc(NC(=O)c2sc3nc[nH]c(=O)c3c2C)cc1`: the “activity change, negative = inhibition” value is 15.5% [at 57 µM].

Turning to `O=C(Nc1ccc(CSc2ccccc2)cc1)c1ccc(CN2CCOCC2)cc1`, the “activity change, negative = inhibition” value is 25.2%.

On to `O=C(CNS(=O)(=O)c1cccs1)N1CCN(c2ccccc2Cl)CC1`, for which the “activity change, negative = inhibition” value is 4.55%.

For `Cc1ccc(C(=O)Nc2nc(-c3ccccc3)ns2)cc1`, the “activity change, negative = inhibition” value is 51.4%.

As to `COc1ccc(C2=NC3(CCCCC3)N(CC(=O)Nc3ccc(C(C)C)cc3)C2=O)cc1`, the “activity change, negative = inhibition” value was 46.8%.

In the case of `COCCCn1c(SCC(=O)NC2CCCC2)nnc1-c1ccccc1`, the “activity change, negative = inhibition” value is 52.1%.

`COc1ccc(NC(=O)CSc2nc3ncccc3[nH]2)c(OC)c1`: the “activity change, negative = inhibition” value is 58.9%.

For `CCOc1ccc(Nc2nc(Cc3nnc(SCC(=O)NC4CCCC4)n3C)cs2)cc1`, the “activity change, negative = inhibition” value was 14.3%.

Take `CCOCCCNC(=O)c1c(NC(=O)Cc2coc3c(C)c(C)ccc23)sc2c1CCC2`: the “activity change, negative = inhibition” value was 18%.

For `COc1cccc(C(=O)CC(=O)C(=O)Nc2ccc([N+](=O)[O-])cc2C)c1`, the “activity change, negative = inhibition” value is 22.1%.

`COc1ccc(S(=O)(=O)/N=C2\C=C(NS(=O)(=O)c3ccccc3)C(=O)c3ccccc32)cc1`: the Potency was 28.2 µM (active).

As for `COC(=O)c1cc(NC(=O)CCS(=O)(=O)c2cc(Br)cc3c2N(C(=O)C2CC2)CC3)cc(C(=O)OC)c1`, the “activity change, negative = inhibition” value was 15.5%.

Take `COCCNc1ncnc2c1c(-c1ccccc1)cn2-c1ccc(C)c(Cl)c1`: the “activity change, negative = inhibition” value is 28.5%.

As for `N#C/C(=C\C1=C(N2CCOCC2)C(=C\c2ccccc2)/CC1)C(=O)Nc1ccccc1F`, the Potency was 7.08 µM (active).

As for `CC(=O)OCC(NC(=O)C(Cc1ccccc1)NC(=O)OC(C)(C)C)C1OC(n2ccc(=O)[nH]c2=O)C(OC(C)=O)C1OC(C)=O` (centres undefined), the “activity change, negative = inhibition” value was 30.5%.

For the compound `O=C(O)C1CC=CC2CCN(C3CCCCC3)C(=O)C21` (centres undefined), the “activity change, negative = inhibition” value is 41%.

As for `COc1ccc(/C=C2/C(=O)N(c3ccccc3)N=C2C)c(OC)c1`, the Potency was 12.6 µM (active).
